Test [1] can be described thus: sensitizers of A549 cells to miR-34 induction, primary screen, imaging, A549 dox-inducible miR-34, nuclei and caspase counts (AID 1347080). The settings on record: A549 miR-34 inducible, Hoechst nuclei count, 48 h.
A short description of test [2]: phospholipid biosynthesis inhibitors in animal cells, primary screen, cell-based, LOPAC library, screen 4 (AID 1347384; call rule not given here). The settings on record: phospholipid biosynthesis inhibition screen, at 10 µM.
A short description of test [3]: survival rescue of mitochondrial mutant cells in low glucose, primary screen, MELAS cybrids, Rieske KO mouse fibroblasts, CellTiter-Glo (AID 1508586;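 active = mean z-score across replicates of 1.96 or higher in either the MELAS or the Rieske mutant cell line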;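 also: z relative to plate mean and SD of compound and empty wells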). Background: In ATP-based viability assays light output follows the ATP content of the culture.
Test [4] addresses NAD(+) hydrolase SARM1 (Homo sapiens) (UniProt Q6SZW1). The test is described as follows: SARM1 TIR NADase inhibitors, cell lysate, NAD-Glo luminescence (AID 1508614;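 active = compound whose remaining NAD level is above about 45 nM, limit read from the data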;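 also: higher remaining NAD means stronger inhibition of SARM1 NADase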). The following applies: SAM-TIR HEK293T lysate NADase, at 1 µM, stronger effect = higher value.
Test [5] has as its target Mitogen-activated protein kinase 7 (Homo sapiens) (UniProt Q13164). The test is described as follows: ERK5 transactivation activators in reporter cells, primary screen, cell-based, HTS (AID 1508626;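 active = luciferase signal above three times the same-plate solvent-only control wells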;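 also: luciferase driven by Gal4-ERK5 fusion binding five Gal4 sites before minimal TATA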). The settings on record: HeLa Gal4-ERK5 transactivation, 18 h, at 5 µM, stronger effect = higher value.
The nature of test [6]: viability rescue of complex I mutant cybrids, primary screen, cell-based, galactose medium, ATP luminescence (AID 1645843;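 active = z-score of at least 1.8 in each of two replicates, scored against plate mean and spread of sample wells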;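 also: positive z means more ATP and so rescue of galactose-driven cybrid death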). The settings on record: complex I mutant cybrid cells, 72 h, stronger effect = higher value.
Test [7] is described as follows: LFS_MB_P medulloblastoma growth inhibition, cell-based, chromothripsis tumors, cisplatin or BGB combos (AID 1671449; in the data active = inhibition above about 80%;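 also: cells exposed for 96 hours; 0% = vehicle DMSO and 100% = killing by high DMSO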). The settings on record: LFS_MB_P medulloblastoma cells.
A short description of test [8]: HDN33 neuroblastoma growth inhibition, cell-based, chromothripsis tumors, cisplatin or BGB combos (AID 1671450; in the data active = inhibition above about 80%;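 also: cells exposed to compound for four days; 0% = vehicle DMSO and 100% = cell killing by high DMSO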). The settings on record: HDN33 neuroblastoma cells, stronger effect = higher value.
A short description of test [9]: ICB984 medulloblastoma cell growth inhibition, synergistic combos for chromothripsis tumors, cisplatin or BGB combos (AID 1671451; call rule not given here;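 also: cells exposed for 96 hours before readout; 0% = vehicle DMSO and 100% = killing by high DMSO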). The following applies: ICB984 medulloblastoma cells, drug combinations, stronger effect = higher value.
The nature of test [10]: LFS_MB_1R medulloblastoma cell growth inhibition, synergistic combos for chromothripsis tumors, cisplatin or BGB combos (AID 1671452; in the data active = inhibition above about 80%;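 also: cells exposed for 96 hours before readout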). The following applies: LFS_MB_1R medulloblastoma cells, stronger effect = higher value.
Test [11] is described as follows: HTB85 osteosarcoma cell growth inhibition, synergistic combos for chromothripsis tumors, BGB or cisplatin IC20 combos (AID 1671453; in the data active = inhibition above about 80%;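 also: cells exposed for 96 hours before readout; 0% = vehicle DMSO and 100% = high DMSO killing control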). The settings on record: HTB85 osteosarcoma cells, drug combinations, stronger effect = higher value.
A short description of test [12]: CRL2098 osteosarcoma cell growth inhibition, synergistic combos for chromothripsis tumors, BGB or cisplatin IC20 combos (AID 1671454; in the data active = inhibition above about 80%;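 also: cells exposed for 96 h before readout; 0% = vehicle DMSO and 100% = killing by high DMSO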). The following applies: CRL2098 osteosarcoma cells, drug combinations, stronger effect = higher value.
Test [13] is described as follows: HD-MB03 medulloblastoma cell growth inhibition, synergistic combos for chromothripsis tumors, BGB or cisplatin IC20 combos (AID 1671455; in the data active = inhibition above about 83%;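 also: 0% = vehicle DMSO and 100% = high DMSO as cytotoxic control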). The settings on record: HD-MB03 medulloblastoma cells, stronger effect = higher value.
Setting [14] is: stronger effect = lower value, cell number ratio, induced over uninduced.
The mark [15] stands for this setting: measured here: relative caspase fold change +Dox/-Dox.
Where [16] appears, read: measured here: total cells with miR-34 induction, stronger effect = lower value.
Where [17] appears, read: measured here: total cells without miR-34 induction.
[18] abbreviates: MELAS cybrid survival, CellTiter-Glo 48 h, stronger effect = higher value.
Where [19] appears, read: Rieske KO mouse fibroblast survival, CellTiter-Glo 72 h.
Where [20] appears, read: measured here: combination with BGB IC40, at 0.05 µM.

“And” between values parts separate entries of the source, which are not always exact repeats. Equal entries are not always repeated. The source made the active and inactive calls.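 The calls were made as follows, unless noted: active = compounds whose cell count with miR-34 switched on is under 0.7 times the count with it off; inactive = the rest.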

We go through nine compounds from PubChem BioAssay.

Sequence of NAD(+) hydrolase SARM1 (Homo sapiens) (Q6SZW1 whole entry, looked up, the tested form may be a part): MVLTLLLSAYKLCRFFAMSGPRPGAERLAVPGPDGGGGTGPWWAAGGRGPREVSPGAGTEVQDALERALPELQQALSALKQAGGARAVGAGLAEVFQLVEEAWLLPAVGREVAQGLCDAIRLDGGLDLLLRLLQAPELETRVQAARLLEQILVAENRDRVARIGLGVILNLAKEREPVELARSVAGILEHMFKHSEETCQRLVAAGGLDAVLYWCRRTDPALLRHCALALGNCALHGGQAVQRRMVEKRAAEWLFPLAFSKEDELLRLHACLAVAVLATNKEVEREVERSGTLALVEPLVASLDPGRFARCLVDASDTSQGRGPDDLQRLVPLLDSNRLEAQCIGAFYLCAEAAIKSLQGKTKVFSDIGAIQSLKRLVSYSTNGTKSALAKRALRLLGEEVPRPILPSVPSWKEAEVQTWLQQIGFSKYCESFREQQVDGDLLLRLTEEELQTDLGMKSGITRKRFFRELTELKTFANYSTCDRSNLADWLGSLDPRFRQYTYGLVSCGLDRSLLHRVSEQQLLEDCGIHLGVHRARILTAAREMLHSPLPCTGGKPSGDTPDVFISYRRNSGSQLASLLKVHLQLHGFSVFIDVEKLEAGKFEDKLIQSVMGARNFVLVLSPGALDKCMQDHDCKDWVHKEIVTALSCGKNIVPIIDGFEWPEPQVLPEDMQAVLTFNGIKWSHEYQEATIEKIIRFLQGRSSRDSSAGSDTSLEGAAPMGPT
Sequence of Mitogen-activated protein kinase 7 (Homo sapiens) (Q13164 whole entry, looked up, the tested form may be a part): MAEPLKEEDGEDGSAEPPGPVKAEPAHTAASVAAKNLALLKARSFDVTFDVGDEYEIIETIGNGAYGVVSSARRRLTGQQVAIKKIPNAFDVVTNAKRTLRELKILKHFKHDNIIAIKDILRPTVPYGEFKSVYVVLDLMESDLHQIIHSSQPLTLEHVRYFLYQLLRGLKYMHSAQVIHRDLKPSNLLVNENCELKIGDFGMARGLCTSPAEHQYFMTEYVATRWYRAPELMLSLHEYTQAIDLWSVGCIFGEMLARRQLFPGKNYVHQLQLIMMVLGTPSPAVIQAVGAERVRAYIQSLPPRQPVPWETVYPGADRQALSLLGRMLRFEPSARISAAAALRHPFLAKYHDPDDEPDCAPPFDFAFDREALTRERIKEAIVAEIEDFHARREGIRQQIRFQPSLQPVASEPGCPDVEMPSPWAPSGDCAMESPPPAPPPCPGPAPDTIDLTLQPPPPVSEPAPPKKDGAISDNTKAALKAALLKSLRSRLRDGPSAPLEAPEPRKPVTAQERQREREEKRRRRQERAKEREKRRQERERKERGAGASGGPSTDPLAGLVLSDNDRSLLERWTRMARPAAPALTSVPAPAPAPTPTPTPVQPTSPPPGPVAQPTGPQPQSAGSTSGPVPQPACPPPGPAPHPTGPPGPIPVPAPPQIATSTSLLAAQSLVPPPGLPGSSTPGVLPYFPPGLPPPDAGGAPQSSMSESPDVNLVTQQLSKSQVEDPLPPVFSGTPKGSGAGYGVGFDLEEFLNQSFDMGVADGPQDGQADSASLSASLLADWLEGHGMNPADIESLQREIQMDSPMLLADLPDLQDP

Broadly, the inhibition is the relative decrease from the control value, in per cent. Take `CCn1cc(C(=O)O)c(=O)c2cc3c(cc21)OCO3`: the fold change in test [1] (setting [14]) was 1.06 (inactive) and 0.943 (inactive) and 0.852 (inactive); in test [1] (setting [15]), 0.823 and 1.43 and 2.84. The cell count in test [1] (setting [16]) was 10300 and 9150 and 11200; in test [1] (setting [17]), 9710 and 9700 and 13200. For the same compound, the compound was classed as inactive in [2]. Further, the results for the z-score in test [3] (setting [18]), in test [3] (setting [19]) and in [6] were 0.663 (inactive), 0.252 and 0.245 (inactive), respectively. In addition, the remaining NAD in [4] is 10 nM (inactive). The luciferase signal in test [5] was 88 AU (inactive). Besides, the inhibition in test [7] (at 0.5 µM, stronger effect = higher value) was -36.8% (inactive); in test [7] (measured here: combination with BGB IC20, at 0.005 µM) it was -15.7%; in [7] (measured here: combination with BGB IC40, at 0.005 µM), -20.3%; in test [7] (setting [20]), -2.68%; in test [7] (measured here: combination with cisplatin, at 0.5 µM, stronger effect = higher value), -50%; in test [7] (measured here: combination with cisplatin, at 5 µM, stronger effect = higher value), -47.2%. Further, the inhibition in test [8] (BGB combo, at 5 µM) is -6.85%; in [8] (at 0.5 µM), 11.7% (inactive); in test [8] (cisplatin combo, at 5 µM), -11.4%; in [8] (measured here: with BGB IC20 combination, at 0.5 µM) it was 31.7%; in test [8] (measured here: with cisplatin IC20 combination, at 0.5 µM), -3.7%; in test [8] (single agent, at 5 µM) it was 13.3%. The inhibition was -17.2% in test [9] (BGB IC20 combo, at 0.005 µM); 7.28% in test [9] (BGB IC40 combo, at 0.005 µM); 6.59% in test [9] (BGB IC40 combo, at 0.05 µM); -11.6% (inactive) in test [9] (at 0.5 µM); 6.59% in test [9] (cisplatin combo, at 0.05 µM); -23.1% in test [9] (cisplatin combo, at 0.5 µM). For the same compound, the inhibition was 6.27% in test [9] (cisplatin combo, at 5 µM); -34.2% in test [9] (measured here: 5 uM single agent, at 5 µM); 0.84% (inactive) in test [10] (at 0.5 µM); -15.9% in [10] (setting [20]); -7.75% in test [10] (measured here: combination with cisplatin, at 0.5 µM); -5.64% in test [10] (measured here: combination with cisplatin, at 5 µM). In addition, the inhibition in test [11] (at 0.5 µM) is -2.07% (inactive); in [11] (measured here: with BGB IC20, at 0.5 µM), -19.1%; in test [11] (measured here: with BGB IC20, at 5 µM), -10.5%; in [11] (measured here: with cisplatin IC20, at 0.5 µM) it was 12%; in test [11] (measured here: with cisplatin IC20, at 5 µM), 2.66%; in test [11] (single agent, at 5 µM), -16.7%. Further, the inhibition in test [12] (at 0.5 µM) is -34.7% (inactive); in test [12] (measured here: combination with BGB at IC20, at 0.5 µM) it was -42.4%; in [12] (measured here: combination with cisplatin at IC20, at 0.5 µM), -29.3%; in test [13] (at 0.5 µM), 1.11% (inactive); in [13] (measured here: combo with BGB at IC20, at 0.5 µM) it was -0.045%; in test [13] (measured here: combo with cisplatin at IC20, at 0.5 µM) it was -3.84%.

As for `CC[C@]12CCCN3CCc4c(n(c5ccccc45)C(=O)C1)[C@@H]32`, the fold change in test [1] (setting [14]) is 0.89 (inactive); in test [1] (setting [15]), 1.52. In addition, the cell count in test [1] (setting [16]) came to 3350; in test [1] (setting [17]), 3760. The z-score in [3] (setting [18]) is 1.02 (inactive); in test [3] (setting [19]) it was 0.169.

For the compound `CN(C)CC[C@@H](c1ccc(Cl)cc1)c1ccccn1`, the results for the fold change in [1] (setting [14]) and in test [1] (setting [15]) were 1.01 (inactive) and 1.39, respectively. In addition, the figures for the cell count in test [1] (setting [16]) and in test [1] (setting [17]) were 9880 and 9740, respectively. The compound was called inactive in [2]. Moreover, the remaining NAD in test [4] is 10 nM (inactive). The luciferase signal in test [5] is 40 AU (inactive). Moreover, the z-score in test [6] was -0.155 (inactive).

For `Cc1cccc(C)c1NC(=O)C(C)N` (stereo unspecified), the fold change was 0.975 (inactive) and 0.939 (inactive) and 0.865 (inactive) in [1] (setting [14]); 0.988 and 0.663 and 1.75 in test [1] (setting [15]). For the same compound, the cell count was 10300 and 9450 and 9090 in [1] (setting [16]); 10600 and 10100 and 10500 in test [1] (setting [17]). Also, the result in test [2] was inactive. In addition, the z-score in test [3] (setting [18]) is 0.748 (inactive); in test [3] (setting [19]), 0.421; in test [6], 0.04 (inactive) and 0.79 (inactive).

Take `O=C1c2cccc(O)c2C(=O)c2c(O)cccc21`: the fold change in [1] (setting [14]) was 0.868 (inactive); in [1] (setting [15]) it was 4.67. In addition, the cell count in test [1] (setting [16]) worked out at 9530; in test [1] (setting [17]), 11000. Moreover, the z-score is 0.3 (inactive) in [3] (setting [18]) and 0.397 in [3] (setting [19]). The remaining NAD in [4] is 10 nM (inactive). In test [5], the luciferase signal was 176 AU (inactive).

On to `CCc1c(C)[nH]c2c1C(=O)C(CN1CCOCC1)CC2` (stereo unspecified), for which the fold change in test [1] (setting [14]) was 1.14 (inactive) and 0.913 (inactive) and 0.969 (inactive); in test [1] (setting [15]), 1.35 and 0.853 and 0.538. Also, the cell count in test [1] (setting [16]) is 11100 and 9250 and 9310; in test [1] (setting [17]) it was 9700 and 10100 and 9610. The call in test [2] was inactive. Further, the z-score was 0.0774 (inactive) in [3] (setting [18]); -0.448 in test [3] (setting [19]); 0.39 (inactive) and -0.105 (inactive) in test [6].

With `NC(Cc1ccc(Cl)cc1)C(=O)O` (stereo unspecified), the fold change in test [1] (setting [14]) was 0.993 (inactive); in [1] (setting [15]), 1.95. The cell count in test [1] (setting [16]) and in test [1] (setting [17]) was 10900 in each case. The outcome in [2] was inactive. For the same compound, in [4], the remaining NAD was 10 nM (inactive). Besides, the z-score in test [6] was 0.25 (inactive).

On to `CCCCC1(COC(=O)CCC(=O)O)C(=O)N(c2ccccc2)N(c2ccccc2)C1=O`, for which the fold change is 0.884 (inactive) in [1] (setting [14]) and 1.12 in test [1] (setting [15]). In addition, the cell count was 8700 in test [1] (setting [16]) and 9850 in test [1] (setting [17]). For the same compound, the z-score was 0.542 (inactive) in [3] (setting [18]) and 0.234 in [3] (setting [19]). Also, the remaining NAD in test [4] is 10 nM (inactive).

In the case of `Cc1cc(CC(=O)O)n(C)c1C(=O)c1ccc(Cl)cc1`, the fold change was 0.925 (inactive) and 0.888 (inactive) in test [1] (setting [14]); 1.12 and 2.44 in test [1] (setting [15]). Besides, the cell count in test [1] (setting [16]) was 9260 and 11200; in [1] (setting [17]) it was 10000 and 12600. In addition, the figures for the z-score in [3] (setting [18]) and in [3] (setting [19]) were -0.685 (inactive) and -0.331, respectively. For the same compound, in test [4], the remaining NAD was 10 nM (inactive). In test [5], the luciferase signal was 96 AU (inactive).
